# Only a selection was taken, and the strongest signals are over-represented in it overall.
# B1: Arath Fbox LD (Arabidopsis thaliana) (protein)
# chain: EFSVWLEKASGKRCLMLSAMNLSIIWGDNPQYWQWIPIPESRFEKVAKLRDVCWFEIRGRTNTRVLSPRTRYSAYIVFKGVDKCYGFQNVAIEAAVGVVGQEPSRRLICFSEAIRRGRRNVVKPKQREDGWMEIELGEFFNDGGIMDNDEIEMSALETKQLNRKCGLIIQGIEIRPAKILAAASFLEQKLISEEDLNSAVDHHHHHH
# Columns and labels:
# Assay in all cases: glycan array binding signal (z-score within array); higher = stronger binding
# Details in all cases: glycan notation: IUPAC condensed, linker removed
# [1] = biological target: GlcNAc(a1-4)Gal(b1-4)GalNAc
# In short: (§1)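 Arrays were curated from the Consortium for Functional Glycomics database, 3228 in total, and kept only where the protein sequence was available. Binding is expressed as a within-array Z-score. This score was averaged across arrays of the same protein sequence at different concentrations or buffers and across linkers, and negative values can be read as non-binding.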
# [2] = biological target: GlcNAc(b1-3)Gal(b1-4)GlcNAc(b1-3)Gal(b1-4)GlcNAc(b1-2)[GlcNAc(b1-3)Gal(b1-4)GlcNAc(b1-3)Gal(b1-4)GlcNAc(b1-6)]Man(a1-6)[GlcNAc(b1-3)Gal(b1-4)GlcNAc(b1-3)Gal(b1-4)GlcNAc(b1-2)Man(a1-3)]Man(b1-4)GlcNAc(b1-4)[Fuc(a1-6)]GlcNAc
# In short: as §1
# [3] = biological target: Man(a1-2)Man(a1-2)Man(a1-3)Man
# In short: as §1
# [4] = biological target: Man(a1-2)Man(a1-3)[Man(a1-6)]Man(a1-6)[Man(a1-2)Man(a1-3)]Man(b1-4)GlcNAc(b1-4)GlcNAc
# In short: as §1
# Man(a1-6)Man = biological target: Man(a1-6)Man
# In short: as §1
# [5] = biological target: Neu5Ac(a2-3)Gal(b1-3)GlcNAc(b1-2)Man
# In short: as §1
# [6] = biological target: Neu5Ac(a2-3)Gal(b1-3)GlcNAc(b1-2)Man(a1-3)[GlcNAc(b1-4)][Neu5Ac(a2-3)Gal(b1-3)GlcNAc(b1-2)Man(a1-6)]Man(b1-4)GlcNAc(b1-4)GlcNAc
# In short: as §1
# [7] = biological target: Neu5Ac(a2-3)Gal(b1-3)GlcNAc(b1-6)GalNAc
# In short: as §1
# [8] = biological target: Neu5Ac(a2-3)Gal(b1-3)GlcNAc6S
# In short: as §1
# [9] = biological target: Neu5Ac(a2-3)Gal(b1-3)[Neu5Ac(a2-6)]GalNAc
# In short: as §1
# [10] = biological target: Neu5Ac(a2-3)Gal(b1-3)[Neu5Ac(a2-6)]GlcNAc(b1-3)[Fuc(a1-3)[Gal(b1-4)]GlcNAc(b1-6)]Gal(b1-4)Glc
# In short: as §1
# Neu5Ac(a2-3)Gal(b1-4)Glc = biological target: Neu5Ac(a2-3)Gal(b1-4)Glc
# In short: as §1
# [11] = biological target: Neu5Ac(a2-3)Gal(b1-4)GlcNAc(b1-2)[Neu5Ac(a2-3)Gal(b1-4)GlcNAc(b1-6)]Man(a1-6)[Neu5Ac(a2-3)Gal(b1-4)GlcNAc(b1-2)Man(a1-3)][GlcNAc(b1-4)]Man(b1-4)GlcNAc(b1-4)GlcNAc
# In short: as §1
# [12] = biological target: Neu5Ac(a2-3)Gal(b1-4)GlcNAc(b1-3)Gal(b1-4)GlcNAc
# In short: as §1
# [13] = biological target: Neu5Ac(a2-3)Gal(b1-4)GlcNAc(b1-3)[Neu5Ac(a2-3)Gal(b1-4)GlcNAc(b1-6)]GalNAc
# In short: as §1
# [14] = biological target: Neu5Ac(a2-3)Gal(b1-4)GlcNAc(b1-6)[Gal(b1-3)]GalNAc
# In short: as §1
# Neu5Ac(a2-6)Gal = biological target: Neu5Ac(a2-6)Gal
# In short: as §1
# Neu5Ac(a2-6)Gal(b1-4)Glc = biological target: Neu5Ac(a2-6)Gal(b1-4)Glc
# In short: as §1
# [15] = biological target: Neu5Ac(a2-6)Gal(b1-4)GlcNAc
# In short: as §1
# [16] = biological target: Neu5Ac(a2-6)Gal(b1-4)GlcNAc(b1-2)[Neu5Ac(a2-6)Gal(b1-4)GlcNAc(b1-6)]Man(a1-6)[Neu5Ac(a2-6)Gal(b1-4)GlcNAc(b1-2)Man(a1-3)][GlcNAc(b1-4)]Man(b1-4)GlcNAc(b1-4)GlcNAc
# In short: as §1
# [17] = biological target: Neu5Ac(a2-6)Gal(b1-4)GlcNAc(b1-3)GalNAc
# In short: as §1
# [18] = biological target: Neu5Ac(a2-6)GalNAc(b1-4)GlcNAc
# In short: as §1
# [19] = biological target: Neu5Ac(a2-8)Neu5Ac(a2-3)Gal(b1-4)Glc
# In short: as §1
# [20] = biological target: Neu5Ac(a2-8)Neu5Ac(a2-3)Gal(b1-4)GlcNAc
# In short: as §1
# [21] = biological target: Neu5Ac(a2-8)Neu5Ac(a2-8)Neu5Ac(a2-8)Neu5Ac(a2-3)[GalNAc(b1-4)]Gal(b1-4)Glc
# In short: as §1
# [22] = biological target: Neu5Ac9Ac(a2-3)Gal(b1-3)GlcNAc
# In short: as §1
# [23] = biological target: Neu5Gc(a2-3)Gal(b1-3)[Fuc(a1-4)]GlcNAc
# In short: as §1
# [24] = biological target: Neu5Gc(a2-3)Gal(b1-4)GlcNAc(b1-3)Gal(b1-4)GlcNAc(b1-2)Man(a1-3)[Neu5Gc(a2-3)Gal(b1-4)GlcNAc(b1-3)Gal(b1-4)GlcNAc(b1-2)Man(a1-6)]Man(b1-4)GlcNAc(b1-4)GlcNAc
# In short: as §1
# Neu5Gc(a2-6)GalNAc = biological target: Neu5Gc(a2-6)GalNAc
# In short: as §1
# [25] = biological target: Neu5Gc(a2-8)Neu5Gc(a2-3)Gal(b1-4)GlcNAc(b1-3)Gal(b1-4)GlcNAc
# In short: as §1
binder,measurement,setting,value
B1,glycan array binding signal (z-score),[1],0.26
same,glycan array binding signal (z-score),[2],0.126
same,glycan array binding signal (z-score),[3],-0.56
same,glycan array binding signal (z-score),[4],-0.337
same,glycan array binding signal (z-score),Man(a1-6)Man,2.7
same,glycan array binding signal (z-score),[5],2.03
same,glycan array binding signal (z-score),[6],-0.462
same,glycan array binding signal (z-score),[7],-0.64
same,glycan array binding signal (z-score),[8],-0.302
same,glycan array binding signal (z-score),[9],-0.264
same,glycan array binding signal (z-score),[10],-0.662
same,glycan array binding signal (z-score),Neu5Ac(a2-3)Gal(b1-4)Glc,-0.473
same,glycan array binding signal (z-score),[11],-0.407
same,glycan array binding signal (z-score),[12],-0.587
same,glycan array binding signal (z-score),[13],-0.595
same,glycan array binding signal (z-score),[14],-0.599
same,glycan array binding signal (z-score),Neu5Ac(a2-6)Gal,2.83
same,glycan array binding signal (z-score),Neu5Ac(a2-6)Gal(b1-4)Glc,0.791
same,glycan array binding signal (z-score),[15],-0.052
same,glycan array binding signal (z-score),[16],0.015
same,glycan array binding signal (z-score),[17],-0.324
same,glycan array binding signal (z-score),[18],-0.53
same,glycan array binding signal (z-score),[19],-0.516
same,glycan array binding signal (z-score),[20],-0.254
same,glycan array binding signal (z-score),[21],0.508
same,glycan array binding signal (z-score),[22],3.71
same,glycan array binding signal (z-score),[23],-0.502
same,glycan array binding signal (z-score),[24],-0.554
same,glycan array binding signal (z-score),Neu5Gc(a2-6)GalNAc,-0.28
same,glycan array binding signal (z-score),[25],-0.404

# Reference: the supplement of paper PMC8728848
